Screens from PubChem BioAssay.
TRHR agonist = activates the human TRH receptor; TRHR cells, calcium flux fluo-8, FDSS agonist mode; activation, % at 2 µM; 360,000 tested, 0.18% active; AID 493084; note: 0% is about no effect
Target sequence (P34981 whole entry, looked up): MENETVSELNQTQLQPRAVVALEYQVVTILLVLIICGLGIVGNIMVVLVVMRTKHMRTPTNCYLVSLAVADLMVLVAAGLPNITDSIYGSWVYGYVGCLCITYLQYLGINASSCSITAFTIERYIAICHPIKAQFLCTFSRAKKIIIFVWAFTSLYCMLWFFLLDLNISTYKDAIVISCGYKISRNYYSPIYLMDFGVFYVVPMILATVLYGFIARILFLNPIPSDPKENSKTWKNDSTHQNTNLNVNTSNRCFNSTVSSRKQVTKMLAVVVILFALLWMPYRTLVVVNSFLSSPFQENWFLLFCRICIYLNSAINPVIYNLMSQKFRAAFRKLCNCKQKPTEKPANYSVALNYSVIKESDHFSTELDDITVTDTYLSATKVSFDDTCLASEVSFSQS
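TRHR-expressing cells loaded with fluo-8 calcium dye; 23 nL library compound pin-transferred, kinetic FDSS fluorescence (Ex 480/Em 530) recorded about 180 s for agonist-induced calcium release, before a 10 nM TRH EC20 addition for potentiator mode.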
D1 agonist = activates the human D1 dopamine receptor; P21728; HEK293 T-REx D1 cells, calcium flux, agonist mode; activation, % at 2 µM; 360,000 tested, 1% active; AID 504660; note: 0% is about no effect
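Agonism was scored from calcium flux recorded over 180 s (1 read/s) after pintool compound addition, following a 10-cycle baseline. Cells were inducible force-coupled HEK293 TREx D1, plated overnight at 30 C and loaded with no-wash calcium dye.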
D1 antagonist = blocks dopamine activation of the human D1 receptor | P21728 | HEK293 TREx D1 cells, calcium flux, dopamine EC80; active compounds read low | activity change, negative = inhibition, % at 10 µM | 360,000 tested, 3.2% active | AID 504652; in the data active = activity change below about -30%; note: % is set by controls: 0 for no effect and ±100 for the full control effect
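After overnight tetracycline induction at 30 C, force-coupled D1 HEK293 cells took up a no-wash calcium dye at room temperature. Compounds were added and monitored 180 s, and the response to EC80 dopamine was then recorded.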
D1 PAM = potentiators of human D1 dopamine receptor | HEK293 TREx D1 cells, calcium flux, dopamine EC20 potentiation | AID 504651 | potentiation, % at 10 µM | 360,000 tested, 0.036% active; in the data active = potentiation above about 30%; note: 0% is about no effect
TRHR PAM = TRH receptor (human) allosteric enhancement | P34981 | TRHR cells, fluo-8 calcium fluorescence, EC20 TRH enhancement | enhancement, % at 2 µM | 360,000 tested, 0.66% active; in the data active = enhancement above about 30%; note: 0% is about no effect
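TRHR-expressing cells loaded with fluo-8 calcium dye were read kinetically (ex 480/em 530) during compound addition, then stimulated with an EC20 of TRH (10 nM final). Enhancement of the Gq-mediated intracellular calcium response was scored.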
Active calls of the source: *; . = no result shown; ! = a repeat was not active. A selection: hits, their analogues and other compounds. The true share with any hit is near 4.7%. Cut-off read from the data, not from the text of the source, unless noted: active = activation above about 30%; inactive = the rest.

SMILES | TRHR agonist | D1 agonist | D1 antagonist | D1 PAM | TRHR PAM
Cc1cc(C)c(NC(=O)c2cc(S(=O)(=O)N3CCCC3)cn2C)c(C)c1 | -0.3 | -1.6 | -4.9 | -0.8 | 4.0
COc1cccc(-c2cccc(NC(=O)C3CCN(Cc4nccs4)CC3)c2)c1 | -0.2 | 0.2 | -1.3 | -0.6 | -4.6
O=C(NCCN1CCN(c2ccccc2)CC1)Nc1cccc(Br)c1 | -0.5 | 49.5* | -44.6*! | -1.1 | 20.0
CCOc1ccc(CNC(=O)c2ccc3c(c2)nc2n3CCCCC2)cc1 | -0.6 | 0.9 | 11.7 | 0.5 | 5.6
O=C1CC(c2ccccc2)Sc2ccccc2N1Cc1ccccc1F (configuration not stated) | 0.5 | 3.9 | 6.6 | -5.7 | -1.2
COc1cccc(C(C(=O)NCc2ccco2)N(Cc2ccco2)C(=O)Cn2nnc3ccccc32)c1 (configuration not stated) | -0.8 | 6.0 | -33.4* | -1.3 | 13.4
C/C(=N\NC(=O)c1ccco1)c1ccc(NC(=O)c2ccccc2)cc1 | 0.0 | 3.6 | -33.5* | -6.8 | 0.7
Cc1cc(N2CCN(S(=O)(=O)c3ccc4c(c3)OCCO4)CC2)n2ncnc2n1 | -0.2 | 10.1 | -46.3* | -4.2 | -2.7
Cn1nc(C(=O)NCc2ccccc2)c2ccccc2c1=O | 1.0 | 2.0 | -4.3 | 2.5 | -1.4
C/C(=N\NC(=O)C(O)c1ccccc1)c1ccc(Br)s1 (configuration not stated) | -0.4 | 3.8 | 4.8 | -0.4 | 37.5*
O=C(c1ccoc1)N1CCCC(N2CCN(c3cccc(Cl)c3)CC2)C1 (configuration not stated) | -0.5 | 4.0 | -46.1* | -5.2 | -8.0
O=C(CSc1nc(-c2ccccc2)nc2c1CCCC2)c1ccc(Cl)cc1 | -0.4 | 7.4 | 16.5 | 2.1 | 1.4
O=C(Nc1nnc(S(=O)(=O)N2CCCc3ccccc32)s1)c1ccccc1 | -0.2 | -0.5 | -32.8* | 0.5 | 2.5
CCOC(=O)c1ccc(COC(=O)CCc2nc3ccccc3[nH]c2=O)o1 | 0.9 | 0.2 | 8.0 | -4.8 | 28.1
COc1cccc(CNC(=O)C2CCN(S(=O)(=O)c3ccc(-n4cnnn4)cc3)CC2)c1 | 1.1 | 0.6 | -24.8 | -1.9 | -3.2
COC(=O)c1cc(C(=O)OC)cc(-n2c(C)cc(C=O)c2C)c1 | -0.2 | 1.9 | -3.5 | 3.2 | 1.0
COCCCN1CCN(C2Cc3ccccc3Sc3ccc(Cl)cc32)CC1 (configuration not stated) | 0.9 | 3.7 | -85.5* | -18.1 | 1.7
Cc1ccc(C)c(N2CCN(C(=O)NCc3noc4ccccc34)CC2)c1 | 0.0 | 1.2 | -41.9* | -2.4 | -1.3
CCCCn1c(N)c(N(CC(C)C)C(=O)c2ccc(S(=O)(=O)N3CCCCCC3)cc2)c(=O)[nH]c1=O | 0.0 | 3.0 | 4.4 | -2.8 | -9.8
Cc1ccc(-c2oc3ccccc3c(=O)c2OCC(=O)O)cc1 | 1.5 | 3.5 | 8.1 | 5.6 | 2.2
CN(C)c1ccc(/C=N/NC(=S)NCc2ccccc2)cc1 | -0.2 | 0.6 | -82.5* | 0.1 | -3.6
O=C(COc1cccc2c1CCN(Cc1ccccc1F)C2=O)N1CCOCC1 | 0.0 | -0.5 | -15.9 | -3.9 | -15.9
CCc1nnc(NC(=O)C2=NN(C3CCS(=O)(=O)C3)C(=O)CC2)s1 (configuration not stated) | 0.4 | 2.9 | -2.3 | -2.1 | 12.5
Cc1ccc(OC(=O)c2ccc(Br)o2)cc1 | 0.4 | 101.9* | -47.9* | 3.7 | -5.4
N#C/C(=C/c1cc[nH]c1)C(N)=S | -0.1 | 2.2 | -1.0 | -5.3 | 32.7*
SMILES | TRHR agonist | D1 agonist | D1 antagonist | D1 PAM | TRHR PAM
O=C(C1CCN(S(=O)(=O)c2cccnc2)CC1)N1CCN(c2cccc(Cl)c2)CC1 | -1.4 | 10.5 | -83.2* | -0.8 | 5.0
COc1ccc(CNC(=O)C/C(C)=N/NC(=O)COc2ccc(C)cc2Br)cc1 | 0.0 | 1.4 | -9.6 | -7.5 | 32.3*
Cc1ccc(NC(=S)N2CCC(N(C)CC3CCCO3)CC2)cc1C (configuration not stated) | -0.2 | -3.3 | -17.7 | -8.4 | 31.1*
CC1=C(C(=O)Nc2ccc(C)c(C)c2)C2(CCCCCC2)OC1=O | -1.1 | 0.1 | -2.9 | 3.2 | 10.4
COc1ccc(CC(=O)N2CCc3ccccc32)cc1 | -0.7 | 4.4 | -1.3 | -2.5 | 10.0
COc1ccc(C(=O)N2CCC(C(=O)NCc3ccccn3)CC2)cc1 | 0.1 | 4.0 | -30.9* | -11.8 | 6.1
COc1ccc(S(=O)(=O)N2CCC(C(=O)NCCC3=CCCCC3)CC2)cc1OC | 0.3 | 0.6 | -43.0* | -7.2 | 9.9
Cc1c(C)n(Cc2ccc(Cl)cc2)c2ccc(C(=O)NCCN3CCOCC3)cc12 | 0.2 | 4.6 | -37.6* | -12.0 | -1.2
O=C(N/N=C/c1cc2c3c(c1O)CCCN3CCC2)c1ccccc1O | 6.4 | 30.9* | -13.4 | -5.8 | 19.2
Cc1nn(-c2ccccc2)c(C)c1/C=C/C(=O)OCC(=O)Nc1ccc(S(N)(=O)=O)cc1 | 0.4 | 8.1 | -32.3* | . | 4.4
Cc1ccc(-c2nc(CS(=O)CC(=O)NC3CC3)c(C)o2)cc1 (configuration not stated) | -0.2 | 0.2 | 11.9 | 3.0 | 3.1
O=S1(=O)c2ccccc2N(Cc2ccc(Cl)cc2)c2ccccc21 | -0.5 | 32.2* | 3.5 | -4.2 | 8.0
CC(=O)N1CCc2c(sc3c2c(=O)n(-c2ccccc2)c(=O)n3CC(=O)c2ccc(F)cc2)C1 | -0.4 | 0.6 | 22.5 | 0.0 | 6.7
O=C(CCCN1CCC(O)(c2ccc(Br)cc2)CC1)c1ccc(F)cc1 | 2.9 | 70.4* | -87.4* | -1.9 | 17.2
Cc1cc(N2CCCCC2)nc(NCc2ccccc2)n1 | 14.9 | 81.1* | -50.3* | -8.4 | -18.7
CS(=O)(=O)c1ccc2nc(NC(=O)CCNC(=O)c3ccc(Cl)cc3)sc2c1 | 0.6 | 0.4 | -47.2* | -3.6 | -9.0
Cc1nc(SCCC(=O)O)c2ccccc2n1 | 0.3 | 1.4 | -1.9 | -3.8 | 8.8
O=C(Nc1cccc(Cl)c1)c1cnc2sc(N3CCCC3)nn2c1=O | 1.1 | 4.0 | 1.0 | -4.0 | 6.6
O=C(O)c1cc(Cl)ccc1-c1ccc(/C=C/c2cc(C(F)(F)F)[nH]c(=O)n2)o1 | 72.6* | 96.7* | -13.7 | 9.3 | -1.6
N=c1c2c(-c3ccccc3)c(-c3ccccc3)n(Cc3ccco3)c2ncn1Cc1ccccc1 | 2.7 | 35.3* | 7.9 | -1.2 | 9.0
O=C(CC1Sc2ccccc2NC1=O)c1ccc(Br)cc1 (configuration not stated) | 0.3 | 0.5 | -55.8* | -5.3 | 2.6
COc1ccc(CN2CC(C(=O)NCCc3ccccc3)CC2=O)cc1 (configuration not stated) | 0.3 | 0.4 | 22.0 | 3.9 | -0.5
O=C(CN1C(=O)NC(Cc2ccccc2)C1=O)Nc1ccc(F)cc1 (configuration not stated) | -0.2 | 1.7 | -86.3* | -8.8 | 4.2
O=C(Nc1ccc(F)c(Cl)c1)N1CCN(C(=O)c2nsc3ccccc23)CC1 | -1.4 | 4.7 | -7.1 | -3.1 | -4.5
